From PubChem
This is a sample that favours compounds with a hit; in the whole collection about 4.2% have one here.
V-ATPase pH – regulators of yeast V-ATPase proton pumping, primary screen, pHLuorin cytosolic pH fluorescence; S. cerevisiae; response, % at 10 µM; 0.37% of 350,000 active; in the data active means response mostly above about 7.3%, no sharp cut-off; inactive means mostly below about 5.4%; further: actives read high
TIM10 inh – growth inhibitors of isogenic TIM10 control yeast, primary screen, counter-screen for tim10-1 yeast inhibitor project, luminescence, uHTS | S. cerevisiae TIM10 strain growth, BacTiter-Glo luminescence, 24 h | inhibition, % at 10 µM | 1.4% of 330,000 active | AID 463195, 2010;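 active means inhibition of 40% or more at the single tested concentration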;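 further: wild-type TIM10 isogenic control strain grown at permissive 25 °C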
tim10-1 inh – growth inhibitors of tim10-1 mutant yeast, primary screen, luminescence, uHTS; inhibition, % at 20 µM; AID 463190, 2010; 2.2% of 330,000 active; S. cerevisiae tim10-1 ts strain growth, BacTiter-Glo, 24 h;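 active means inhibition of at least 40%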;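 further: mutant grown at 25 °C; 0% = DMSO wells with yeast and 100% = wells holding no yeast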
NALP1 inh – NALP1 inflammasome inhibitors in reconstituted yeast, colorimetric, S. cerevisiae, triplicate retest | 0.61% of 280,000 active | S. cerevisiae NALP1/ASC/caspase-1 growth, X-gal OD620, 72 h | inhibition, % at 10 µM | AID 2071, 2009; in the data active means inhibition mostly above about 24%, no sharp cut-off; inactive means mostly below about 32%
NLRP3 yeast inh – NALP3 inflammasome inhibitors in reconstituted yeast, primary screen, luminescence, uHTS | inhibition, % at 10 µM | 0.39% of 330,000 active | AID 2825, 2010 | Yeast reconstituted NLRP3/ASC/caspase-1, beta-gal luminescence, 24 h;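 active means inhibition of 50% or more; inactive means inhibition below 50%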;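 further: plate controls were induced DMSO wells for no effect and uninduced yeast grown without galactose for full effect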
tim23-1 inh – growth inhibitors of tim23-1 mutant yeast, primary screen, luminescence, uHTS; S. cerevisiae tim23-1 growth, BacTiter-Glo luminescence, 24 h; inhibition, % at 20 µM; 1.3% of 330,000 active;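 active means growth inhibition of the mutant yeast at or above 50%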;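 further: temperature-sensitive mutant grown at 25 °C; plate controls were DMSO-treated mutant yeast for no effect and medium wells lacking yeast for full effect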
tim10-1 conf – growth inhibitors of tim10-1 mutant yeast, confirmation, single concentration, luminescence, S. cerevisiae; 56% of 7,400 active; inhibition, % at 20 µM; AID 463213, 2010; S. cerevisiae tim10-1 ts strain growth, BacTiter-Glo, 24 h; shares compounds with tim10-1 inh;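 active means inhibition of yeast growth at or above a set limit in either of two repeat tests at 20 µM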;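 further: tim10-1 mutant grown at permissive 25 °C to find synthetic lethal compounds; 0% = DMSO yeast wells and 100% = medium wells without yeast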
tim10 confirm – growth inhibitors of wild-type TIM10 yeast, confirmation, counter-screen for tim10-1 synthetic lethality project, single concentration, luminescence, S. cerevisiae; shares compounds with TIM10 inh; S. cerevisiae tim10 strain growth, BacTiter-Glo luminescence, 24 h; inhibition, % at 10 µM; 63% of 4,600 active;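 active means inhibition of yeast growth at or above a set limit in either of two replicates at 10 µM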;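 further: this counterscreen used the strain with wild-type TIM10; 0% = yeast with DMSO and 100% = medium wells lacking yeast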
An asterisk follows results filed as active.

Screening COc1ccc(C(=O)n2nnc3ccccc32)cc1Br returned TIM10 inh 40*, tim10-1 inh 52*, NALP1 inh -14, NLRP3 yeast inh 8, tim23-1 inh 40, tim10-1 conf 22 and tim10 confirm 0.
`O=C1S/C(=C\c2ccc(Cl)cc2)C(=O)N1CCn1cnnn1` gave V-ATPase pH 2, TIM10 inh 43*, tim10-1 inh 43*, NALP1 inh 13, NLRP3 yeast inh 23, tim23-1 inh 37, tim10-1 conf 35* and tim10 confirm 18.
CCCCCCCCCCCCCCCC(O)C[N+](C)(C)CCO (centres undefined) was read as V-ATPase pH 3.
`CCOC(=O)c1cnc2c(ccc3ccccc32)c1NCCN(C)C` gave V-ATPase pH 7, TIM10 inh 77*, tim10-1 inh 55*, NALP1 inh 9, NLRP3 yeast inh 26, tim23-1 inh 39, tim10-1 conf 50* and tim10 confirm 50*.
CCCCOC(=O)c1ccc(NC(=O)C(=O)NCc2ccncc2)cc1 was read as V-ATPase pH 0, TIM10 inh 18, tim10-1 inh 37, NALP1 inh 28, NLRP3 yeast inh 6 and tim23-1 inh 14.
Screening CN(C)c1ccc(Nc2nc(N)c3ccccc3n2)cc1 returned V-ATPase pH -2, TIM10 inh 44*, tim10-1 inh 55*, NALP1 inh 6, NLRP3 yeast inh 19, tim23-1 inh 43, tim10-1 conf 50* and tim10 confirm 36*.
Screening Cc1nc(C)c(-c2csc(Nc3ccc(F)cc3)n2)s1 returned V-ATPase pH 8, TIM10 inh 51*, tim10-1 inh 48*, NALP1 inh -3, NLRP3 yeast inh -9, tim23-1 inh 45, tim10-1 conf 43* and tim10 confirm 44*.
CCSc1nnc(NC(=O)c2nc(-c3ccccc3)n(-c3ccccc3)n2)s1 was read as V-ATPase pH -3, TIM10 inh 51*, tim10-1 inh 55*, NALP1 inh 10, NLRP3 yeast inh 20, tim23-1 inh 50, tim10-1 conf 52* and tim10 confirm -21.
Screening OCCN1CCN(CCOc2ccccc2-c2ccccc2)CC1 returned V-ATPase pH 0, TIM10 inh 7, tim10-1 inh 7, NALP1 inh 18, NLRP3 yeast inh 4 and tim23-1 inh 9.
COc1ccc(OC)c(C(=O)N2CCC(CCC(=O)NC3CC3)CC2)c1 was read as V-ATPase pH -1, TIM10 inh -5, tim10-1 inh -4, NALP1 inh -6, NLRP3 yeast inh 8 and tim23-1 inh -7.
For Cc1cccc(OCC(=O)Nc2nc3ccc([N+](=O)[O-])cc3s2)c1 the results were V-ATPase pH -2, TIM10 inh -7, tim10-1 inh 7, NALP1 inh 7, NLRP3 yeast inh 39 and tim23-1 inh -1.
Screening COc1ccc(CCNC(=O)COC(=O)c2cc(S(=O)(=O)NCc3ccccc3)ccc2O)cc1OC returned V-ATPase pH 6, TIM10 inh 9, tim10-1 inh 3, NALP1 inh 12, NLRP3 yeast inh 7 and tim23-1 inh 9.
Screening Nc1c(Cl)cc(C2=NCCn3nc4cc(C(F)(F)F)ccc4c32)cc1Cl returned V-ATPase pH -3, TIM10 inh 2, tim10-1 inh 5, NLRP3 yeast inh 17 and tim23-1 inh 22.
For Cc1ccnc(N2CCC(C(=O)Nc3cccc(C(F)(F)F)c3)CC2)n1 the results were V-ATPase pH -3, TIM10 inh 42*, tim10-1 inh 52*, NALP1 inh 19, NLRP3 yeast inh 13, tim23-1 inh 47, tim10-1 conf 48* and tim10 confirm 30*.
Screening CCOC(=O)COn1c(=O)c(-c2ccc(F)cc2)[n+]([O-])c2ccccc21 returned V-ATPase pH -1, TIM10 inh -11, tim10-1 inh 22, NALP1 inh 4, NLRP3 yeast inh 12 and tim23-1 inh 0.
O=C(CSCC(=O)OCn1nnc2ccccc2c1=O)Nc1ccc(Cl)cc1 was read as V-ATPase pH -2, TIM10 inh 51*, tim10-1 inh 62*, NALP1 inh -1, NLRP3 yeast inh -7, tim23-1 inh 47, tim10-1 conf 55* and tim10 confirm 25.
For Cc1nc2ccccn2c1C(=O)/C=C/c1cccc([N+](=O)[O-])c1 the results were V-ATPase pH 0, TIM10 inh 52*, tim10-1 inh 50*, NALP1 inh 11, NLRP3 yeast inh 22, tim23-1 inh 38, tim10-1 conf 44* and tim10 confirm 54*.
Screening CC(=O)Nc1ccc(C(=O)OCc2ccc(Cl)c(Cl)c2)cc1 returned V-ATPase pH -1, TIM10 inh 42*, tim10-1 inh 50*, NALP1 inh 15, NLRP3 yeast inh 15, tim23-1 inh 23, tim10-1 conf 32* and tim10 confirm -30.
For CCOC(=O)c1sc2nc(NC(=O)C3CC3)sc2c1C the results were V-ATPase pH -1, TIM10 inh 34, tim10-1 inh 34, NALP1 inh 5, NLRP3 yeast inh 29 and tim23-1 inh 40.
Screening CCOC(=O)C(=O)/C(C#N)=C/Nc1ccc(F)cc1 returned V-ATPase pH 0, TIM10 inh -8, tim10-1 inh -14, NALP1 inh -32, NLRP3 yeast inh 7 and tim23-1 inh 17.
Cc1cccc(N=C2NC(=O)/C(=C/c3cccn3C)S2)c1 was read as V-ATPase pH 3, TIM10 inh 21, tim10-1 inh -10, NALP1 inh 4, NLRP3 yeast inh 13 and tim23-1 inh 29.
For Clc1ccc(CN2CCN(c3ncnc4scc(-c5cccs5)c34)CC2)cc1 the results were V-ATPase pH 6, TIM10 inh 44*, tim10-1 inh 44*, NALP1 inh 7, NLRP3 yeast inh 4, tim23-1 inh 29, tim10-1 conf 38* and tim10 confirm 32*.
Screening Cc1cc(NC(=O)/C=C/c2ccc(F)cc2)n(-c2nc3ccccc3[nH]2)n1 returned V-ATPase pH 8, TIM10 inh 9, tim10-1 inh 7, NLRP3 yeast inh 9 and tim23-1 inh -8.
